Compound activity as filed in PubChem.
BaF3 tox: parental Ba/F3 cell viability inhibition, counter-screen for JAK2V617F inhibitor project, murine pro-B, CellTiter-Glo luminescence. AID 1486, 2009. 220,000 compounds, 1.1% hits. inhibition, % at 5.6 µM. CellTiter-Glo ATP luminescence;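 active = inhibition above a per-campaign cutoff, the mean inhibition of all tested compounds plus 3 SD, cut at about 27% in these data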;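 note: 0% = DMSO wells and 100% = JAK Inhibitor I control wells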
aSyn 5UTR inh: MLPCN primary screen, SNCA 5' untranslated region. alpha-synuclein 5'UTR reporter, inhibitor activity. 300,000 compounds, 0.82% hits. inhibition, % (tested at 7.5 µM). AID 1813, 2009; in the data active = inhibition above about 60%;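 note: H4 neuroglioblastoma cells stably carrying SNCA 5'UTR luciferase fusion; 0% = DMSO wells and 100% = positive control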
APP transl inh: inhibitors of APP translation via 5'UTR reporter, primary screen, APP 5'UTR luciferase, SH-SY5Y cells | SH-SY5Y APP 5'UTR-luciferase reporter, luminescence | inhibition, % at 2 µM | 190,000 compounds, 0.82% hits | AID 1285, 2008;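 active = inhibition above a set limit, derived from the sample mean plus 3 SD, cut at about 45% in these data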
IEC-6 tox: cytotoxicity in IEC-6 intestinal epithelial cells, primary screen, cytotoxicity control for KLF5 inhibitor project, cell-based, luminescence | 290,000 compounds, 0.78% hits | AID 1825, 2009 | inhibition, % at 5 µM | IEC-6 cytotoxicity, luminescence viability;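 note: 0% = plate median of test compound wells and 100% = cytotoxic reference compound wells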
Ba/F3 V617F tox: reduced viability of JAK2V617F-dependent Ba/F3 cells, primary screen, JAK2V617F inhibitor project, cell-based, Ba/F3 EpoR-JAK2V617F, luminescence; inhibition, % at 5.6 µM; ATP luminescence; 220,000 compounds, 1.1% hits;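 active = inhibition above the campaign mean plus 3 SD over all tested compounds, cut at about 24% in these data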;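 note: cytokine-independent growth of Ba/F3 cells driven by EpoR plus mutant JAK2; 0% = DMSO-treated cells and 100% = JAK inhibitor I control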
KLF5 inhibitor: KLF5 expression inhibitors, primary screen, DLD-1 cells, luminescence; DLD-1 KLF5 promoter-luciferase reporter; inhibition, % at 5 µM; 290,000 compounds, 0.23% hits; AID 1700, 2009;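 active = inhibition above a per-plate limit of that plate's mean compound inhibition plus 3 SD, cut at about 60% in these data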;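 note: 0% = DMSO wells and 100% = LY294002 at 200 µM; higher means less KLF5 promoter-driven luciferase light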
IEC-6 cytotox cf: cytotoxic compounds in IEC-6 epithelial cells, confirmation, cytotoxicity control, cell-based, luminescence; shares compounds with IEC-6 tox; IEC-6 rat intestinal epithelial viability; inhibition, % at 5 µM; 1,900 compounds, 63% hits; AID 1907, 2009;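 note: 0% = vehicle and 100% = reference cytotoxic drug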
* hit, by the source's call; ? = inconclusive; . = no result shown. Shown are actives, neighbours in structure and some others; about 2.1% of the full set was active somewhere. Cut-off read from the data, not from the text of the source, unless noted: active = inhibition above about 22%; inactive = the rest.

SMILES	BaF3 tox	aSyn 5UTR inh	APP transl inh	IEC-6 tox	Ba/F3 V617F tox	KLF5 inhibitor	IEC-6 cytotox cf
CCc1ccc2oc(C(=O)N3CCN(c4ccccc4OC)CC3)cc(=O)c2c1	.	-3.9	.	30.9*	.	8.3	54.5*
O=C(O)c1ccc(N/N=C/C=C/c2ccccc2[N+](=O)[O-])cc1	-0.6	-127.0	-112.9	23.7*	3.7	-135.0	38.6*
O=C1C(Cl)=C(NCc2cccnc2)C(=O)c2ccccc21	.	-141.3	.	99.3*	.	2.6	57.0*
Cc1ccc(S(=O)(=O)N(C)C)cc1NC(=S)Nc1cccc2ccccc12	.	19.3	.	61.7*	.	-8.9	3.8
Cc1ccc(Nc2nc(N/N=C/c3c[nH]c4ccccc34)nc(N3CCOCC3)n2)cc1	61.7*	32.1	31.8	90.1*	80.2*	-30.3	93.9*
CC1(C)CC(N2CCCC2)=CC(=[N+]2CCCCC2)C1	66.8*	-56.3	17.1	22.9*	82.2*	-11.7	32.8*
COc1ccc(-n2nc3c(c2NC(=O)C2CC(=O)N(c4ccccc4)C2)CS(=O)(=O)C3)cc1 (configuration not stated)	.	0.5	.	-10.9	.	-0.2	.
CC(C)(C)c1ccc(C2CC2C(=O)N/N=C\c2ccc[nH]2)cc1 (configuration not stated)	74.8*	44.0	80.1*	57.6*	100.0*	-39.0	88.6*
COc1cc2ncnc(NCc3cccc(Cl)c3)c2cc1OC	2.0	16.9	9.5	33.3*	1.2	7.0	36.8*
O=C(Nc1ccccc1N1CCOCC1)c1ccc([N+](=O)[O-])o1	.	-44.5	.	9.1	.	-10.5	.
COc1ccc(/C=N\NC(=O)c2sccc2C)cc1Cn1nc(C)cc1C	.	-29.7	.	45.5*	.	-17.1	24.5*
Cc1cc(Cl)n2c(nc3ccccc32)c1C#N	29.1*	88.7*	90.0*	77.1*	75.6*	17.4	37.4*
O=c1c(Cl)c(Cl)cnn1Cc1ccc(F)cc1	-3.4	-57.3	50.7*	26.9*	6.7	-22.8	11.2
COCCn1c(-c2ccc(OC)cc2)c(-c2ccc(OC)cc2)oc1=O	.	-26.4	.	9.8	.	-5.8	.
CC#CC(=O)N1CCC(CCc2ccccc2)(C(=O)OCC)CC1	-0.1	?	-12.0	26.9*	-1.5	6.3	11.8
COc1ccc(/C=N\NC(=O)c2ccccc2F)cc1COc1ccc(F)cc1F	.	-0.7	.	80.5*	.	59.6	62.5*
CC(=O)Nc1nc(NC(=O)/C=C/c2ccccc2)n(-c2ccccc2)n1	10.4	78.9*	11.4	24.1*	5.3	27.0	16.7
Cc1ccc(C(=O)OCC(=O)N(CCc2ccccc2)Cc2ccccc2)cc1S(=O)(=O)N1CCOCC1	.	8.6	.	.	.	.	.
Cc1ccc2ncnc(Nc3cccc([N+](=O)[O-])c3)c2c1	.	-43.7	.	30.9*	.	-33.1	63.1*
COc1cc2c(c(OC)c1OC)-c1ccc(NC(=O)c3ccc(F)cc3)c(=O)cc1[C@@H](NC(C)=O)CC2	.	-25.9	.	26.0*	.	17.5	52.6*
CCCc1cc(NCc2ccccn2)n2nc(C)c(-c3ccccc3)c2n1	3.5	-8.2	.	46.9*	9.4	-37.2	12.9
CC(C)NC1=C(Cl)C(=O)c2ccccc2C1=O	7.3	-91.2	-1.4	44.3*	3.8	-52.2	16.5
Cc1cccc(NC2=NC(C)(C)N=C(N)N2)c1	101.1*	98.4*	4.4	77.0*	98.9*	20.0	70.2*
O=[N+]([O-])c1ccc(/C=C/c2ccc3ccccc3n2)cc1	8.9	46.1	-165.4	87.6*	0.9	-95.1	66.8*
O=C(Nc1ccccc1OCc1ccccc1)c1ccccc1Br	.	4.9	.	0.7	.	-20.9	.
SMILES	BaF3 tox	aSyn 5UTR inh	APP transl inh	IEC-6 tox	Ba/F3 V617F tox	KLF5 inhibitor	IEC-6 cytotox cf
CC(=O)c1cccc(NC(=O)Nc2ccc3c(c2)OCO3)c1	.	.	.	5.3	.	-166.8	.
CC(=O)Nc1ccc(NC(=S)NC(=O)c2cc3ccccc3o2)cc1	2.1	-70.5	-5.1	7.0	0.2	-14.7	.
CC1(C)Cc2c(sc(NC(=O)C(=O)NCC3CCCO3)c2C(N)=O)CO1 (configuration not stated)	.	3.4	.	4.5	.	1.9	.
COC(=O)c1sccc1NC(=O)c1c(-c2ccccc2)noc1C	4.8	5.1	-9.4	20.3	-3.1	9.3	.
Cc1nn(C)c(C)c1/C=C(/C(=O)C(C)C)n1cncn1	-5.5	-9.6	.	2.6	2.2	-24.6	.
Cc1ccc(OCCn2cc(C(=S)N3CCCC3)c3ccccc32)cc1C	2.8	-37.6	-0.8	69.6*	3.1	23.8	44.3*
COc1ccccc1C1CC(=O)Nc2cc3c(cc21)OCCO3 (configuration not stated)	72.1*	47.5	95.0*	75.4*	73.2*	63.8*	59.7*
C#CCOc1ccccc1CNC1CCN(Cc2ccccc2)CC1	.	-17.9	.	6.3	.	9.7	.
CN(C(=O)C1CCN(S(=O)(=O)c2ccccc2)CC1)c1c(N)n(Cc2ccccc2)c(=O)[nH]c1=O	.	11.6	.	.	.	.	.
Cc1ccc(S(=O)(=O)c2ncccc2[N+](=O)[O-])cc1	.	-38.8	.	100.6*	.	25.0	1.8
COc1ccc(CNc2ncnc3cc(OC)c(OC)cc23)cc1OC	9.8	5.4	11.5	7.2	5.1	-15.9	.
CCOC(=O)C(CN1CCCC1)c1ccccc1 (configuration not stated)	.	4.6	.	.	.	.	.
O=C1c2ccccc2C(=O)N1c1cccc2cccnc12	10.2	9.9	-10.5	43.7*	2.9	-23.2	8.6
CSc1ccc(CNC(=O)Cc2ccc(NC(=O)C3=C(C)OCCS3)cc2)cc1	.	-152.8	.	27.4*	.	-40.5	35.3*
COc1ccc(CCNC(=O)CCCOc2ccc(Cl)cc2)cc1OC	.	7.6	.	9.9	.	0.1	.
CCN(CC)c1ccc2cc(-c3nc4ccccc4n3C)c(=O)oc2c1	76.9*	-226.5	87.3*	83.7*	69.2*	49.9	65.6*
Cn1ncc2c(NNC(=O)C3CCCCC3)ncnc21	4.2	10.0	1.1	2.9	-3.0	-22.7	.
Cc1ccc(Nc2nc(C)c(CCC(C)C)c(=O)[nH]2)cc1	5.1	-94.4	-11.4	-5.4	1.8	-1.2	.
CCCCOC(=O)c1ccc(NC(C)=O)cc1	3.7	-5.7	-9.5	24.1*	4.6	-25.0	6.0
Cc1ccc(OCC(=O)NC(=S)Nc2ccc(S(=O)(=O)Nc3cc(C)on3)cc2)c(Br)c1	.	-0.9	.	-2.0	.	-19.9	.
NC(=S)N=Nc1c(O)n(Cc2ccc(F)cc2)c2ccccc12	4.0	17.1	-5.9	2.3	3.5	-20.2	.
CCCn1c(=S)[nH]c2sc3c(c2c1=O)CCCC3	.	-11.1	.	3.7	.	-29.1	.
CCN(CC)CCCNC1=C(Cl)C(=O)c2ccccc2C1=O	-0.8	76.1*	5.5	88.1*	5.1	-2.6	77.0*
CN(CCOc1ccccc1)C(=O)c1cc([N+](=O)[O-])ccc1N1CCOCC1	.	-13.3	.	.	.	.	.
CCN(c1ccccc1)S(=O)(=O)c1ccc(Cl)c(NC(=O)COC(=O)c2cc(O)c3ccccc3c2O)c1	-2.6	12.7	.	31.6*	-2.8	8.5	6.7
Cc1cc(COc2ccccc2)oc1C(=O)O	.	-107.5	.	4.5	.	-19.6	.
Nc1ccc2nn(-c3ccccc3)nc2c1	0.9	.	-92.6	-1.9	-3.8	-11.4	.
Cc1ccccc1NC(=S)N(CCc1c(C)[nH]c2ccc(F)cc12)Cc1cccnc1	8.5	7.6	10.3	-4.6	-1.2	-17.9	.
